A selection: hits, their analogues and other compounds. The true share with any hit is near 2.4%.
D2 antagonist = antagonizes the human D2 dopamine receptor; P14416; 340,000 tested, 2% active; HEK293 TREx D2 cells, calcium flux, dopamine EC80; inhibition, % at 10 µM; in the data active = inhibition above about 30%; inactive = below that, where a call was filed; also: 0% is about no effect
Target sequence (P14416 whole entry, looked up): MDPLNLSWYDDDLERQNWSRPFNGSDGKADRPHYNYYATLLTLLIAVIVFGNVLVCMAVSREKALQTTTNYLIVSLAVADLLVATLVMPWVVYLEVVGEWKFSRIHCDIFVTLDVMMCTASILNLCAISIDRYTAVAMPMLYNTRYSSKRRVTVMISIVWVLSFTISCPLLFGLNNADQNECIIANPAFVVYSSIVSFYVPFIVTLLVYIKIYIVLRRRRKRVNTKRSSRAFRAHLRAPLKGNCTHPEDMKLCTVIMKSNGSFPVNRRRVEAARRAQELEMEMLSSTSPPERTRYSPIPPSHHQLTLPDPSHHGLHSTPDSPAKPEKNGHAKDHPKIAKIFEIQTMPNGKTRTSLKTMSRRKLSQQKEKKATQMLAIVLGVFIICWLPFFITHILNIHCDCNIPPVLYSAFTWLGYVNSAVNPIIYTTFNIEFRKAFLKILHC
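Antagonism is scored as inhibition of an EC80 dopamine-evoked calcium signal in a force-coupled, tetracycline-inducible HEK293 T-REx D2 line, with compound present 180 s before agonist.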
D2 PAM-1 = positively modulates the human D2 dopamine receptor allosterically; P14416; 340,000 tested, 0.34% active; potentiation, % at 10 µM; AID 485347; HEK293 T-REx D2, calcium flux, EC20 dopamine potentiation;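 active = potentiation over 3 SD above the plate norm, cut at about 30% in these data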; also: 0% is about no effect
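Tetracycline-induced Hek293 Trex D2 cells, force-coupled to calcium, loaded with no-wash calcium dye. Compound added with 180 s kinetic read for agonism, then EC20 dopamine and a further 180 s read for potentiation.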
D2 ag-1 = agonists of human D2 dopamine receptor | P14416 | HEK293 T-REx D2 cells, calcium flux agonist mode | activation, % at 2 µM | 340,000 tested, 0.53% active | AID 485358;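 active = activation over 3 SD above normal in the single-dose calcium agonist read, cut at about 30% in these data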; also: 0% is about no effect
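Calcium-flux readout, 1 cycle/sec over 180 s following compound pin transfer, in inducible HEK293 Trex D2 cells (force-coupled); dopamine controls included. Positive calcium responses during this window marked compounds as potential agonists.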
D2 ag-2 = activates the human D2 dopamine receptor; P14416; DiscoveRx PathHunter D2 beta-arrestin, luminescence, 90 min; 100% = 57 uM dopamine signal; activation, % (no concentration beside the values); 360,000 tested, 0.084% active; AID 624465; in the data active = activation above about 40%
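DiscoveRx PathHunter D2 beta-arrestin cells (2,100/well) attached overnight, then compound-stimulated 90 min at 37 C in HBSS/10 mM HEPES/0.1% Tween-20 buffer; beta-galactosidase complementation read by luminescence after 1 h at ambient temperature. Dopamine 57 uM final (EC100) as control.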
D2 PAM-2 = positive allosteric modulators of human D2 dopamine receptor; P14416; DiscoveRx D2 beta-arrestin cells, luminescence, 90 min; 100% = 57 uM dopamine signal; potentiation, % (concentration not given with the values); 360,000 tested, 0.23% active; AID 624464; in the data active = potentiation above about 50%
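PathHunter beta-arrestin assay in DiscoveRx D2 cells. Compounds were added with an EC20 of dopamine (50 nM final) for 90 min at 37 deg C. Luminescence was read 1 h after detection reagent, with 57 uM dopamine as the EC100 control.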
Starred values were filed as active, the others as inactive; ? = inconclusive; · = no result shown.

SMILES | D2 antagonist | D2 PAM-1 | D2 ag-1 | D2 ag-2 | D2 PAM-2
CCN1CCN(c2nc(Nc3ccccc3)nc(N)c2[N+](=O)[O-])CC1 | 84* | -20 | -2 | -7 | -35
O=C(NCc1nnc(SCC(=O)N2CCCC2)o1)c1c(F)cccc1F | 32* | -8 | 2 | -3 | 16
COc1cc(C(=O)NC2CC3CCCC(C2)N3Cc2ccccc2)cc(OC)c1OC (centres undefined) | 84* | -32 | -1 | -2 | -7
O=C(CCNS(=O)(=O)c1cccc(C(F)(F)F)c1)NC1CC1 | 13 | 45* | -1 | -1 | 0
COc1ccc(OC)c(NC(=O)c2cccc(N3C(=O)C4C5C=CC(C6CC56)C4C3=O)c2)c1 (centres undefined) | 2 | 40* | -1 | 7 | -9
Cc1cc(C)c2oc(-c3ccc(C)c(NC(=O)/C=C/c4ccco4)c3)nc2c1 | · | -5 | -1 | · | ·
Cc1ccc2c(c1)c1c(c(=O)n(Cc3ccccc3)c(=O)n1CC(=O)NCc1ccccc1Cl)n2C | · | -1 | · | · | ·
CCC1=Nc2ccc(Br)cc2C(c2ccccc2)N1CC(=O)OC (centres undefined) | 3 | -22 | 0 | -4 | -20
OC1CCCN(c2c3c(nc4cc(-c5cccc(F)c5)nn24)CCCC3)C1 (centres undefined) | 47* | 0 | 0 | 0 | 2
CCCN1CCN(C(=O)CCc2nnc3ccc(N4CCN(c5cccc(OC)c5)CC4)nn23)CC1 | 32* | -5 | -1 | -6 | -4
Cn1c(SCC2CCCO2)nnc1-c1ccncc1 (centres undefined) | 7 | 5 | 0 | 1 | 4
COc1ccccc1CNC(=O)CCNS(=O)(=O)c1ccc2c(c1)oc(=O)n2C | 67* | -19 | -3 | 0 | -6
CCc1ccc(CNc2ccc(N3CCN(C(C)=O)CC3)cc2)cc1 | -2 | 8 | 0 | 12 | 81*
O=C(NCc1ccncc1)C(=O)NCC(c1ccco1)N1CCN(c2ccccc2F)CC1 (centres undefined) | 1 | -12 | 34* | 7 | -1
COc1ccccc1N1CCN(C2CCCN(C(=O)c3csc(C)n3)C2)CC1 (centres undefined) | 3 | 10 | 0 | -6 | -30
Nc1nc(NCc2ccco2)nc(N2CCCC2)c1[N+](=O)[O-] | 7 | 2 | 2 | 1 | 1
c1ccc2c(c1)nnn2-c1ncnc2sc3c(c12)CCCC3 | 31* | 11 | 1 | 0 | -7
COc1ccccc1N1CCN(C(=O)c2ccc(CS(=O)(=O)c3ccccc3OC)o2)CC1 | 1 | 47* | -2 | 2 | -21
COc1ccc(OC)c(NC(=O)CSc2nncc3ccccc23)c1 | 0 | 0 | 0 | -1 | -7
COc1ccc(/C=C/C(=O)OCC(=O)NC2CCCC2)cc1OC | · | · | · | 0 | -4
CC(C)NC(=O)COc1coc(CN2CCN(C(=O)c3ccco3)CC2)cc1=O | 50* | 7 | 0 | -4 | -22
O=S(=O)(NCCc1csc(-c2cccnc2)n1)c1cccc(F)c1 | -1 | -4 | 0 | 0 | -6
CCOc1cc(/C=N/NC(=O)c2nnn(-c3nonc3N)c2C)ccc1OCc1cccc(F)c1 | -7 | 55* | 0 | -2 | -5
CCOC(=O)c1ccc(CN2C(=O)c3ccccc3S2(=O)=O)cc1 | -16 | 9 | 2 | -7 | 2
CCc1nnc(NC(=O)CN2CCN(c3nc(-c4ccccc4)cs3)CC2)s1 | 32* | -1 | 0 | 3 | 1
SMILES | D2 antagonist | D2 PAM-1 | D2 ag-1 | D2 ag-2 | D2 PAM-2
Cc1ccc(C)c(S(=O)(=O)N2CCN(C(=O)CCNS(=O)(=O)c3ccc(C)c(C)c3)CC2)c1 | -16 | 32* | 0 | 2 | 9
Cc1nnc(SCC(=O)NCCN2C(=O)CSC2=O)n1-c1ccccc1 | 47* | 5 | 0 | 0 | 4
Cc1cc(OCC(=O)NCC(c2ccc(F)cc2)N2CCOCC2)ccc1Cl (centres undefined) | -5 | -5 | 0 | -1 | -7
O=C(CN1CCN(Cc2ccc(Cl)cc2)C1=O)NCCCN1CCN(c2ccc(F)cc2)CC1 | -14 | -24 | -1 | 3 | -14
COC(=O)c1ccc([N+](=O)[O-])cc1N1C(=O)C2C3CCC(C3)C2C1=O (centres undefined) | 53* | -1 | 0 | ? | 7
N#C/C(=C1\C(=O)Nc2c(Cl)cc(Cl)cc21)c1nnc2n1CCCCC2 | · | · | · | 6 | 67*
Cc1nc2cccnc2n1C1CCN(C(=O)Nc2ccccc2C(F)(F)F)CC1 | · | 5 | · | · | ·
COc1ccc(-n2nc(C(=O)NCC(=O)NCCCN3CCCCCC3)c3ccccc3c2=O)cc1Cl | 1 | 8 | 3 | 3 | -9
NC(=O)C1CC(=O)N(c2ccc(OCc3ccc([N+](=O)[O-])cc3)cc2)C1 (centres undefined) | -12 | 4 | 0 | 9 | 1
Cc1ccc(-n2ncc3c2CC(C)(C)CC3NC(=O)CN2CCCC2=O)cc1 (centres undefined) | 9 | -8 | 0 | -1 | 7
O=C1C2CCCCN2C(=O)N1CCCCN1CCN(c2cccc(Br)c2)CC1 (centres undefined) | 87* | -26 | 40* | -1 | -1
Cc1ccc(/C=C/C(=O)Oc2ccc(C#N)cc2)o1 | 48* | 3 | 0 | · | ·
CCC(C)NC(=O)C1CCC(CNS(=O)(=O)c2ccc(Cl)cc2)CC1 (centres undefined) | · | -12 | -1 | · | ·
COc1cc(NS(=O)(=O)c2ccc(C)cc2)c2ncccc2c1 | -22 | 54* | 0 | -7 | -32
CC(=O)N1c2ccccc2S(=O)(=O)c2c1ccc1ccccc21 | · | · | · | -1 | -8
CCOc1ccccc1C(=O)NCC(c1ccc(N(C)C)cc1)N1CCc2ccccc21 (centres undefined) | · | 2 | -1 | · | ·
COC(=O)c1cc(NC(=O)CN(c2cccc(OC)c2)S(=O)(=O)c2ccccc2)ccc1Cl | 13 | 3 | 2 | -2 | -11
CCC(CC)NC(=O)CSc1ccc(S(=O)(=O)N2CCCCC2)cn1 | -3 | 3 | -1 | 0 | 3
O=C(N/N=C/c1ccsc1)c1ccccn1 | 39* | -9 | 0 | -5 | -5
COCCn1c(SCC(=O)Nc2cccnc2Cl)nc2ccccc21 | · | · | · | -2 | -2
CC(O)(c1cccc(F)c1)c1nc(-c2ccc(S(C)(=O)=O)cc2)cs1 (centres undefined) | · | · | · | -3 | -1
N#Cc1c(NC(=S)NC(=O)c2ccccc2)sc2c1CCN(CCc1ccccc1)C2 | 0 | -4 | 44* | · | ·
CCCn1c(CN2CCN(c3ccc(OC)cc3)CC2)nc2c1c(=O)[nH]c(=O)n2C | · | 0 | 0 | · | ·
CCCCn1c(=O)[nH]c2nc3cc(N)ccc3nc2c1=O | -24 | -9 | 61* | -3 | 22
CC(C)CCNC(=O)c1ccc2nc(Cc3ccccc3)oc2c1 | · | 17 | -1 | · | ·
Cc1ccc(/C=N/NC(=O)CNC(=O)c2cccc([N+](=O)[O-])c2C)o1 | 2 | 38* | 1 | -6 | -5

From PubChem
